Data from the supplement of paper PMC10681739.

Legend:
ETS1 [1] = biological target: T1, ETS1 (UniProt P14921); assay: ETS1 binding intensity (PBM fluorescence), ETS1 alone (arbitrary fluorescence units); higher = stronger binding; settings: ETS1 concentration 1 nM; RUNX1 concentration 0 nM
T1 sequence: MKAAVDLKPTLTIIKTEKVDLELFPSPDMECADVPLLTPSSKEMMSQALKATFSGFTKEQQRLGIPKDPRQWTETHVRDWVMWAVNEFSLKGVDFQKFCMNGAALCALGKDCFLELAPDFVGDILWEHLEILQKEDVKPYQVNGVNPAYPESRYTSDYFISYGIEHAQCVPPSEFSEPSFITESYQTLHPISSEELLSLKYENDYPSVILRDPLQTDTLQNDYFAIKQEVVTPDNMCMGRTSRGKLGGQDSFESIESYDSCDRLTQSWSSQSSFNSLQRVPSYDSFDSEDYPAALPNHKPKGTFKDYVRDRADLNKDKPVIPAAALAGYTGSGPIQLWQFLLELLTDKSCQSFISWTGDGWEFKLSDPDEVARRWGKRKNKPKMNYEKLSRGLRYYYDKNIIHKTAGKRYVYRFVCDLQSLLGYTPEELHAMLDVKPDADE

RUNX1 [2] = biological target: RUNX1 (UniProt Q01196); assay: RUNX1 binding intensity (PBM fluorescence), RUNX1 alone (arbitrary fluorescence units); higher = stronger binding; settings: RUNX1 concentration 2 nM; ETS1 concentration 0 nM
Sequence of RUNX1 (Q01196 whole entry): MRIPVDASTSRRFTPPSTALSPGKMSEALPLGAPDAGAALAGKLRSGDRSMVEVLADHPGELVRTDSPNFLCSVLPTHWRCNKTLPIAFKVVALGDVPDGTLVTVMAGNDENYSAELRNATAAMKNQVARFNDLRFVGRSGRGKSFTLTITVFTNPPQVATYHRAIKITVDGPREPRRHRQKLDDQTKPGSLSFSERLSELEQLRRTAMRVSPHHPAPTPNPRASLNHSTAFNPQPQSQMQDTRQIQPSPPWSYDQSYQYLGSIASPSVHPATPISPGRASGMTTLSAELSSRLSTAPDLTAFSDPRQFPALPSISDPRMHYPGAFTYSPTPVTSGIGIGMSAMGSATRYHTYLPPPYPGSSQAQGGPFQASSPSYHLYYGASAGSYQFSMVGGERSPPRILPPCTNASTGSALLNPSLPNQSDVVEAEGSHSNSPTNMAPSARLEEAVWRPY
Method: (§1)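 Cooperative gcPBM on 36-bp genomic probes with neighbouring ETS1 and RUNX1 sites. Recombinant human RUNX1 (2 nM) was incubated alone or with ETS1 (25 nM) and detected with anti-RUNX1 antibody plus Alexa488 secondary. Values are medians over 4 replicate spots; the RUNX1+ETS1 data were normalised to the RUNX1-only data. The probes sit in constant array flanks that are not printed.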

ETS1 [3] = biological target: T1, ETS1; assay: ETS1 binding intensity (PBM fluorescence) in presence of RUNX1, normalised to ETS1-only experiment (arbitrary fluorescence units); higher = stronger binding; settings: ETS1 concentration 1 nM; RUNX1 concentration 25 nM
RUNX1 [4] = biological target: RUNX1 (UniProt Q01196); assay: RUNX1 binding intensity (PBM fluorescence) in presence of ETS1, normalised to RUNX1-only experiment (arbitrary fluorescence units); higher = stronger binding; settings: RUNX1 concentration 2 nM; ETS1 concentration 25 nM
Method: as §1
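Throughout, for RUNX1 binding intensity (PBM fluorescence) in presence of ETS1, normalised to RUNX1-only experiment: Full-length recombinant human ETS1 or RUNX1 bound to double-stranded 36-bp genomic probes on microarrays, detected by protein-specific primary antibody and Alexa488 secondary, spot fluorescence as median of four replicate spots.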
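Throughout, for RUNX1 binding intensity (PBM fluorescence), RUNX1 alone: Full-length recombinant human RUNX1 bound to double-stranded 36-bp genomic probes on a high-density microarray, scored as Alexa488 fluorescence per spot via anti-RUNX1 antibody, median of four replicate spots.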

Sequence	ETS1 binding intensity (ETS1 [1])	RUNX1 binding intensity (RUNX1 [2])	ETS1 binding intensity (ETS1 [3])	RUNX1 binding intensity (RUNX1 [4])
GCTCATTTCCTGGCCGCTCCTGGGCTTCGCGGTGAG	498	834	716	1730
TCTTGAGGGTCAGGATGTGGTGAGGCCAGAGAAGGC	951	808	2120	1420
CACTGCGGAAGCAGTGTAGAGAGGTGGTTATCAGTG	707	784	680	921
GAGACACTCTGCTTCCTGCGGTGGAAGATTCAGTAT	473	873	482	1080
CCTCACAGGGACTTCCTTCCCCGCGGTTCAGGAATC	444	866	577	1100
GTTGGGGTGCGTGTAGGATGTGGTCTGGGATGATTA	599	1050	2610	867
CAAAGTGATGGGGGAAATGGTTGTGGTTTTGGGTGG	553	1180	3760	1500
CGGCATCTGACAGGATGTGGGCAGGGAGAGAGAGAC	3780	1270	9220	4210
TCTGTTCTTCCTTTTCCTGTGCGGTGTGCCCCAAAC	628	1530	722	2810
CCCACAGGAAATCCCCTGGTCTGTGGCGCCTCTGAT	881	766	823	1110
CCCACTGATAAGACAGGATGTGGTAAAGAAGCCAGC	5700	776	22800	6790
TCTTGTTTCTTCCGTTACCGGAGCGCGGTCACGTGA	455	979	438	1570
TAACTACTTCCTTTTACTATCTACCACAATTTAATT	516	1620	510	2810
AATCATCAGGGAAATGCAAATCAAAACCACAATCAG	547	1480	1200	1300
